From PubChem BioAssay
A number with no mark means an inactive call. For some assays here: Entries with a potency or affinity are not part of this list. Active and inactive are the calls of the source. Unless noted, no rule for the calls is given here.

Experiments:
[1] = antimalarial activity against Dd2 strain (AID 2302;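 active = growth inhibition above 50% at the single 2 µM test dose, taken to imply half-maximal potency below 2 µM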;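 also: 0% = DMSO untreated growth and 100% = chloroquine plus artemisinin killed control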); conditions: P. falciparum Dd2 in RBCs, LDH growth readout, 72 h; at 2 µM; stronger effect = higher value
[2] = human hepatoma cell viability loss – ATP luminescence, cytotoxicity control for P. falciparum antimalarial project, primary screen (AID 2303;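 active = inhibition above 50%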;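 also: 0% = DMSO wells and 100% = digitonin-killed cells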); conditions: HepG2 viability, 24-48 h, at 10 µM, stronger effect = higher value
[3] = target: L-lactate dehydrogenase (Plasmodium falciparum (isolate CDC / Honduras)) (UniProt Q27743); experiment: PfLDH activity inhibition – cell lysate, 3D7 strain, counter-screen for P. falciparum growth inhibition project (AID 2304);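 also: 0% = vehicle and 100% = reference inhibitor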; conditions: P. falciparum 3D7 crude extract, LDH APAD/NBT absorbance; at 2 µM; stronger effect = higher value
[4] = inhibition of 3D7 malaria parasite growth – strain 3D7 (AID 2306);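 also: 0% = DMSO wells and 100% = chloroquine plus artemisinin control wells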; conditions: P. falciparum 3D7 erythrocytic growth, LDH absorbance, 72 h; at 2 µM; stronger effect = higher value
[5] = target: Calcium-dependent protein kinase 1 (Plasmodium falciparum (isolate 3D7)) (UniProt P62344); experiment: PfCDPK1 kinase inhibitors, biochemical, TCAMS library (AID 1159585; cut-off not given, nearly all actives have IC50 up to about 0.98 µM;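 also: inhibitors leave more ATP so luminescence rises with inhibition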); conditions: recombinant PfCDPK1, Kinase-Glo ATP depletion luminescence
[6] = target: Plasmodium falciparum protein kinase 6 (PK6, PF3D7_1337100) (UniProt Q8IDW1); experiment: PfPK6 kinase inhibitors, biochemical, TCAMS library (AID 1159586); conditions: recombinant PfPK6, Kinase-Glo ATP depletion luminescence
[7] = target: Protein kinase 7 (PK7), Plasmodium falciparum 3D7 (PF3D7_0213400) (UniProt Q7YTF7); experiment: inhibition of Plasmodium PK7 catalytic activity – biochemical, TCAMS antimalarial set, Kinase-Glo luminescence (AID 1159587); conditions: recombinant PfPK7, Kinase-Glo ATP depletion luminescence
[8] = target: Calcium-dependent protein kinase 4 (Plasmodium falciparum (isolate 3D7)) (UniProt Q8IBS5); experiment: PfCDPK4 kinase inhibitors, biochemical, TCAMS library (AID 1159588; cut-off not given, nearly all actives have IC50 up to about 0.91 µM); conditions: recombinant PfCDPK4, Kinase-Glo ATP depletion luminescence
Sequence of Calcium-dependent protein kinase 4 (Plasmodium falciparum (isolate 3D7)) (Q8IBS5 whole entry, looked up): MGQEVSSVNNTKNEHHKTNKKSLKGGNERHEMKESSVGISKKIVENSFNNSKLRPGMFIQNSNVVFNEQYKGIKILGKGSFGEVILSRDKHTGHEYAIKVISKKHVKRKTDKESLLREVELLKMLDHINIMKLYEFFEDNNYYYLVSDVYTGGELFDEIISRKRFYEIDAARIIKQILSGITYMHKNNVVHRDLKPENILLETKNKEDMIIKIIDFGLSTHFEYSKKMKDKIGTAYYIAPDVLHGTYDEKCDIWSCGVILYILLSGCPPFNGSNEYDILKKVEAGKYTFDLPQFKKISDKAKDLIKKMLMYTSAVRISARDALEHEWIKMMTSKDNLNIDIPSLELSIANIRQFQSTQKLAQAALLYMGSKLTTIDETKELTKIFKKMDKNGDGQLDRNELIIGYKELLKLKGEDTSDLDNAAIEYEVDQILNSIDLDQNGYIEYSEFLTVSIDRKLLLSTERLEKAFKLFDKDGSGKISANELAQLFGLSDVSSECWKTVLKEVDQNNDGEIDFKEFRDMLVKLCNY

Sequence of Plasmodium falciparum protein kinase 6 (PK6, PF3D7_1337100) (Q8IDW1 1-305): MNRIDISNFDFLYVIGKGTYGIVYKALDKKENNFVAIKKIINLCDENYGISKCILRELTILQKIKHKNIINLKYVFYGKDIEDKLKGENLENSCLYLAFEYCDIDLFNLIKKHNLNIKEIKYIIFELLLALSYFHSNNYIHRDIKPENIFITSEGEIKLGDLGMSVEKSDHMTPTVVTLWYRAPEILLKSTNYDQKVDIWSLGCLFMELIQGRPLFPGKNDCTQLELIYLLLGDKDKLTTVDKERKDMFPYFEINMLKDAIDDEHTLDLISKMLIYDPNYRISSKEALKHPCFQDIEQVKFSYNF
Sequence of Protein kinase 7 (PK7), Plasmodium falciparum 3D7 (PF3D7_0213400) (Q7YTF7 1-343): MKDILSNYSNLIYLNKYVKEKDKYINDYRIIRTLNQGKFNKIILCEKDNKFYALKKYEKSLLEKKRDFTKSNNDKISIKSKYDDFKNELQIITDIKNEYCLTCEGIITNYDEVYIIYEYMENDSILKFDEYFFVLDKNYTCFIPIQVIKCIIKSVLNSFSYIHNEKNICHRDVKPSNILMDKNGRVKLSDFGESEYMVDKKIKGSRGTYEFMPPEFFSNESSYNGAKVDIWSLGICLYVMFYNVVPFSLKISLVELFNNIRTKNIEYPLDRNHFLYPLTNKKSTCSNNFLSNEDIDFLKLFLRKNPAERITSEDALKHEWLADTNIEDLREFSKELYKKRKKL
Sequence of Calcium-dependent protein kinase 1 (Plasmodium falciparum (isolate 3D7)) (P62344 whole entry, looked up): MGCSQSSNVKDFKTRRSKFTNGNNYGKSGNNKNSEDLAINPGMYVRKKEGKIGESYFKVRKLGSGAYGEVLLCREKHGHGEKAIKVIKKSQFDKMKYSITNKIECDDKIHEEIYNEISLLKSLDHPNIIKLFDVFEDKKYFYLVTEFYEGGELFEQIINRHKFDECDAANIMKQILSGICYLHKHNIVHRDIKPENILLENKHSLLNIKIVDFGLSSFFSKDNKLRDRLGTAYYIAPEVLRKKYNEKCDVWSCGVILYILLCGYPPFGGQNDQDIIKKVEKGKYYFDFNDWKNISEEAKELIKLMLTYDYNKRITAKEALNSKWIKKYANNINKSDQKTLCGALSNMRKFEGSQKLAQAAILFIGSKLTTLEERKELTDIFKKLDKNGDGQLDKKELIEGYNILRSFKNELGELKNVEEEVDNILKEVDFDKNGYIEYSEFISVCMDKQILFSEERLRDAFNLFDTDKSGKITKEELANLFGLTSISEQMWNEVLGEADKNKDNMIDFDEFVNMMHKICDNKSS
Sequence of L-lactate dehydrogenase (Plasmodium falciparum (isolate CDC / Honduras)) (Q27743 whole entry, looked up): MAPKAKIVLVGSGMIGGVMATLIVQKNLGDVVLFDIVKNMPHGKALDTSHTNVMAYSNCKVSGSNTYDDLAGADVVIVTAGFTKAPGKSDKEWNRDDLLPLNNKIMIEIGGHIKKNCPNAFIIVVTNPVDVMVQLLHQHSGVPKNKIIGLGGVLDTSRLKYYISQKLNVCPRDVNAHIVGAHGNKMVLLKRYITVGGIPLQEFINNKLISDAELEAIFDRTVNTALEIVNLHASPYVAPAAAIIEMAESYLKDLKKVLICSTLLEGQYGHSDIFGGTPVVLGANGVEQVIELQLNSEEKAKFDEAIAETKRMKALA

| SMILES | growth inhibition [1] | inhibition [2] | inhibition [3] | growth inhibition [4] | outcome [5] | outcome [6] | outcome [7] | outcome [8] |
| --- | --- | --- | --- | --- | --- | --- | --- | --- |
| CC(CCON1C(N)=NC(N)=NC1(C)C)c1ccc(Cl)cc1 (stereo not given) | 97% (active) | 64% (active) | -5% | 93% (active) | inactive | inactive | inactive | inactive |
| CC(C)(C)c1ccc(N2C(N)=NC(N)=NC2(C)C)cc1Cl | 3% | 51% (active) | -5% | 94% (active) | inactive | inactive | inactive | inactive |
| CCOc1ncccc1CN1CCC(N2CCc3cc(NC(=O)c4cc(C)on4)ccc32)C1 (stereo not given) | 96% (active) | -3% | -1% | 89% (active) | inactive | inactive | inactive | inactive |
| COCCCNc1sc(S(=O)(=O)c2ccccc2)nc1S(=O)(=O)c1ccc(Cl)cc1 | 87% (active) | -7% | 4% | 95% (active) | inactive | inactive | inactive | inactive |
| NC(N)=Nc1ccc(CCc2ccc(N=C(N)N)cc2)cc1 | 95% (active) | 57% (active) | -1% | 96% (active) | inactive | inactive | inactive | inactive |
| COC(=O)c1ccc(CCC(C)NCC(O)c2cccc(C(F)(F)F)c2)cc1 (stereo not given) | 99% (active) | 16% | -7% | 99% (active) | inactive | inactive | inactive | inactive |
| COc1ccc2nccc([C@@H](O)CN3CCC(NC(=O)c4ccc(Oc5ccccc5)cc4)CC3)c2c1 | 13% | 39% | 2% | 82% (active) | inactive | inactive | inactive | inactive |
| O=C1Nc2cccc3c2C1(CCCCN1CCC(c2c(-c4ccccc4)[nH]c4ccccc24)CC1)CCC3 (stereo not given) | 33% | 18% | -1% | 84% (active) | inactive | inactive | inactive | inactive |
| Cc1cc(CNCC2CCC(CNCCCc3ccccc3)CC2)ccc1O (stereo not given) | 0% | 25% | 7% | 101% (active) | inactive | inactive | inactive | inactive |
| CCC1N=C(N)N=C(N)N1OCc1cccc2ccccc12 (stereo not given) | 1% | 66% (active) | -4% | 93% (active) | inactive | inactive | inactive | inactive |
| O=C(/C=C/c1ccc(Cl)c(Cl)c1)NCCCCCCN1CCN(C(=O)Nc2ccc(Cl)c(C(F)(F)F)c2)CC1 | 43% | 47% | -6% | 99% (active) | inactive | inactive | inactive | inactive |
| COc1ccc(CCNC(=O)c2cc(C)ccc2O)cc1-c1ccc(C(C)(C)C)cc1 | 94% (active) | 1% | -6% | 97% (active) | inactive | inactive | inactive | inactive |
| CN(C)c1ccc(-c2csc(C(=O)NC3CCCCN(Cc4ccc(C(C)(C)C)cc4)C3)c2)cc1 (stereo not given) | 55% (active) | 17% | 4% | 84% (active) | inactive | inactive | inactive | inactive |
| CCN(CCN(C)C)Cc1ccc(-c2ccc(NS(=O)(=O)c3cccc(Cl)c3)cc2)cc1 | 40% | 43% | 4% | 97% (active) | inactive | inactive | inactive | inactive |
| CCCNCc1ccc(-c2ccc(CN(Cc3cnc(C)cn3)C(=O)CC#N)cc2)nc1 | -3% | 4% | 5% | 92% (active) | inactive | inactive | inactive | inactive |
| CCN(CC)CCOc1ccc(N(Cc2ccc(C(C)(C)C)cc2)C(=O)c2ccc(Cc3ccccc3)cc2)cc1OC | 73% (active) | 5% | 0% | 99% (active) | inactive | inactive | inactive | inactive |
| CN(C)C(=O)CCCn1c(CNCCCNc2cc(=O)c3ccccc3[nH]2)cc2c(Cl)cc(Cl)cc21 | -4% | 1% | -1% | 89% (active) | inactive | inactive | inactive | inactive |
| CCOc1cc2ncnc(Nc3cc(Cl)c(Cl)c(Cl)c3)c2cc1OCC | 98% (active) | 11% | -3% | 102% (active) | inactive | inactive | inactive | inactive |
| Cc1cc(N[C@@H](CC(C)C)C(=O)NCc2cccs2)nc(Nc2ccccc2)n1 | 57% (active) | 18% | 1% | 100% (active) | inactive | inactive | inactive | inactive |
| COc1ccc(OCCn2cc(C(=O)c3ccco3)c3ccccc32)cc1 | 61% (active) | 17% | -1% | 98% (active) | inactive | inactive | inactive | inactive |

| SMILES | growth inhibition [1] | inhibition [2] | inhibition [3] | growth inhibition [4] | outcome [5] | outcome [6] | outcome [7] | outcome [8] |
| --- | --- | --- | --- | --- | --- | --- | --- | --- |
| O=C(Nc1ccc(Cl)cc1F)N[C@H]1CCN(CCCCCNC(=O)[C@@H]2C[C@H]2c2ccc(Cl)c(Cl)c2)C1 | -3% | 29% | 3% | 87% (active) | inactive | inactive | inactive | inactive |
| COc1cc2c(cc1S(=O)(=O)c1ccc(NC(=O)c3cccc(C(F)(F)F)c3)cc1)CCN(C)CC2 | 25% | 18% | 3% | 92% (active) | inactive | inactive | inactive | inactive |
| COc1ccc2c(NN=Cc3cccc(Cl)c3)cc(C)nc2c1 | 99% (active) | 3% | 3% | 103% (active) | inactive | inactive | inactive | inactive |
| COc1ccc2nccc([C@@H](O)CN3CCC(NCc4cc5ccccc5cn4)CC3)c2n1 | 14% | 3% | -2% | 93% (active) | inactive | inactive | inactive | inactive |
| CCN(CC)CCN(Cc1ccc(-c2ccc(C(F)(F)F)cc2)cc1)C(=O)CN1C(CCc2cccc(F)c2F)=NS(=O)(=O)c2ccccc21 | 49% | 36% | -1% | 101% (active) | inactive | inactive | inactive | inactive |
| COc1ccc(NC(=O)[C@H](C)Nc2cc(C)nc(NCC3CCCCC3)n2)cc1 | 13% | 12% | -3% | 92% (active) | inactive | inactive | inactive | inactive |
| Cc1cc(N[C@@H](Cc2ccccc2)C(=O)NCc2cccc(F)c2)nc(Nc2ccccc2)n1 | 92% (active) | 20% | 5% | 100% (active) | inactive | inactive | inactive | inactive |
| COc1cccc(-c2cnc(-c3ccncc3)nc2C2CCN(Cc3ccc(NC(C)=O)cc3)CC2)c1 | -3% | 17% | 0% | 89% (active) | inactive | inactive | inactive | inactive |
| Cc1[nH]nc2cc(Nc3nccc(Nc4ccc(Oc5ccccc5)cc4)n3)ccc12 | 98% (active) | 8% | -7% | 101% (active) | inactive | inactive | inactive | inactive |
| CCCCNCc1ccc(-c2nc(CN(C(=O)Nc3cc([N+](=O)[O-])ccc3F)C3Cc4ccccc4C3)cs2)cc1 | 13% | 15% | -2% | 87% (active) | inactive | inactive | inactive | inactive |
| CC1(C)N=C(N)N=C(N)N1OCCCCCOc1ccccc1 | 97% (active) | 61% (active) | 4% | 95% (active) | inactive | inactive | inactive | inactive |
| CN1CCCC(CN2CCN(Cc3cccc(-c4csc(-c5nc6ccccc6[nH]5)c4)c3)CC2)C1 (stereo not given) | 100% (active) | 65% (active) | -4% | 100% (active) | inactive | inactive | inactive | inactive |
| CCNC(=O)N1CCc2ccc(Oc3nc(NCc4ccccc4OC)ncc3C)cc2CC1 | 76% (active) | -9% | -9% | 83% (active) | inactive | inactive | inactive | inactive |
| CO/C(=C\C=C\c1cc2cc(Cl)c(Cl)cc2[nH]1)C(=O)NCCCN1CCN(c2ccc(OC)cc2)CC1 | 44% | 40% | -7% | 99% (active) | inactive | inactive | inactive | inactive |
| O=C(Cc1ccccc1)NC1CCN(c2ccnc3cc(Cl)ccc23)C1 (stereo not given) | 78% (active) | 6% | -6% | 101% (active) | inactive | inactive | inactive | inactive |
| c1ccc(-c2cc(NCc3cccc4ccccc34)c3[nH]ncc3n2)cc1 | 5% | 7% | -8% | 93% (active) | inactive | inactive | inactive | inactive |
| O=C(NC1CC1)c1cnc(N2CCC(COc3cccc(F)c3)CC2)c(Cl)c1 | 87% (active) | 1% | 5% | 89% (active) | inactive | inactive | inactive | inactive |
| CN(C)c1ccc(-c2csc(C(=O)NC3CCN(Cc4ccc(C(C)(C)C)cc4)C3)c2)cc1 (stereo not given) | 50% (active) | 26% | -1% | 99% (active) | inactive | inactive | inactive | inactive |
| CN(C)C=Nc1ccc(OCCCCCCOc2ccc(N=CN(C)C)cc2)cc1 | 94% (active) | 26% | 6% | 101% (active) | inactive | inactive | inactive | inactive |
| COc1cc(O)c2c(=O)c(OC)c(-c3cccc(Cl)c3OCC(=O)O)oc2c1OC | -2% | -6% | -1% | 100% (active) | inactive | inactive | inactive | inactive |
